Experimental data: PubChem BioAssay
Values without a mark were called inactive. How the calls were made is not given here.

These molecules were tested on Aerobactin synthetase IucA (Klebsiella pneumoniae hvKP1) (assay: Biochemical IucA enzyme inhibition primary screen of the Spectrum library (AID 1346200;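 further: 100% = wells without compound and 0% = wells lacking enzyme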)). Conditions: malachite green pyrophosphate, A620, at 8 µM, hits give low values.
NCC1CCCCC1CC(=O)O (stereo not drawn) showed an activity remaining of 98.9%. CN(Cc1cnc2nc(N)nc(N)c2n1)c1ccc(C(=O)NC(CCC(=O)O)C(=O)O)cc1 (stereo not drawn) was tested, and the activity remaining was 121%. For COc1ccc(-c2cc(=O)c3c(O)cc(O[C@@H]4O[C@H](CO[C@H]5O[C@H](C)[C@@H](O)[C@H](O)[C@@H]5O)[C@@H](O)[C@H](O)[C@H]4O)cc3o2)cc1O, the activity remaining was 90.7%.
